The source of these data is PubChem BioAssay AID720648 (The Scripps Research Institute Molecular Screening Center, 2013).

Among all 370,000 compounds or so, about 3,100 (0.84%) were called active. This is one part of a sample in which actives are shown more often than they occur. A number with no mark means an inactive call.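 How the source made its calls: active means inhibition above the mean of compounds lying between control limits plus 3 SD, set per campaign (cut at about 8.5% in these data); inactive means the rest.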

The target of this test is Disintegrin and metalloproteinase domain-containing protein 17 (Homo sapiens) (UniProt P78536). Nature of the test: inhibition of ADAM17 peptide cleavage – biochemical, QFRET, primary screen (AID 720648).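 Further: 0% = DMSO-only wells as the low control.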 To be noted: recombinant ADAM17, EDANS/DABCYL FRET peptide cleavage; at 6.95 µM; hits give high values.
Sequence of Disintegrin and metalloproteinase domain-containing protein 17 (Homo sapiens) (P78536 215-824 limits assumed): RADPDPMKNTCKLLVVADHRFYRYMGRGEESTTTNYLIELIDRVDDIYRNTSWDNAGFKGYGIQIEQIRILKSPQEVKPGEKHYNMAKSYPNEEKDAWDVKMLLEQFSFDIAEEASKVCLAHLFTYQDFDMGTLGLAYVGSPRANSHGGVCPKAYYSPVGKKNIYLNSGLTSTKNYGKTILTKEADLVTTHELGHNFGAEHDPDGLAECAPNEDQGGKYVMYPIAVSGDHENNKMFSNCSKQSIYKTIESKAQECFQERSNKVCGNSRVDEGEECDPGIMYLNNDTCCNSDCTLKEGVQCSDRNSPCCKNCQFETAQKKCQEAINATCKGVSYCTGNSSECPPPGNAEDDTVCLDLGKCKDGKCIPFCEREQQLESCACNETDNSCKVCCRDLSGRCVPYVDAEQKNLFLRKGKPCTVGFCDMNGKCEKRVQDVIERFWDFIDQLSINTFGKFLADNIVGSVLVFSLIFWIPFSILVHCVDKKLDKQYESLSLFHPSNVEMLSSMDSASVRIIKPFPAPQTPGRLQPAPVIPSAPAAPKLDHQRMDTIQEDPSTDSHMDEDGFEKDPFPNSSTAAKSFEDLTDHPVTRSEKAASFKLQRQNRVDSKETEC
In the case of `COc1ccc(C(CNC(=O)c2ccc(S(=O)(=O)Nc3ccccc3C)cc2)N2CCOCC2)cc1` (stereo unspecified), the inhibition is -1.54%. To `Cc1ccc(C(=O)NC23CC4CC(CC(C4)C2)C3)c(Cl)c1` belongs -1.94%; to `CCCC[C@H](C(=O)N(CC)c1ccccc1)[C@@H](O)c1ccc2ccccc2c1`, 4.5%.

As to `CCC(=O)OCc1c(C(F)(F)F)nn(C)c1Oc1cccc(C(F)(F)F)c1`, the inhibition is -2.77%. Regarding `Cn1c(Nc2ccccc2)cc(=O)n(C)c1=O`, the inhibition was -0.84%. With `O=C(NCC1COc2ccccc2O1)c1ccc(NC(=O)c2cc(F)ccc2F)cc1` (stereo unspecified) the figure was 2.47%; with `Cc1ccc(S(=O)(=O)N2CCN(C(=O)COC(=O)c3c(C)cc(C)cc3C)CC2)c(C)c1`, 19.5% (active). On to `Cc1ccc([C@H]2C[C@H](O)[C@@H](n3cc(COC(=O)c4ccccc4)nn3)CN2C(=O)C2CCCCC2)cc1`, for which the inhibition was -1.37%. With `O=S(=O)(Oc1ccccc1C(=S)N1CCOCC1)c1ccc(Cl)cc1` the figure was -1.11%; with `COc1ccc(Cl)cc1NC(=O)COC(=O)C(CC(C)C)N1C(=O)C2CC=CCC2C1=O` (stereo unspecified), 18.9% (active). As to `COc1cccc(/C=N/NC(=O)c2cccc([N+](=O)[O-])c2)c1OS(=O)(=O)c1ccc(C)cc1`, the inhibition is 9.36% (active). To `CCn1c(SCC(=O)c2ccc(Cl)s2)nnc1-c1cccs1` belongs -2.07%; to `CCC(=O)OCCCN1C(=O)CCC12CCC(c1ccccc1)CC2` (stereo unspecified), 0.25%; to `Cc1ccccc1C(=O)O`, -1.22%. With `C=CC[C@@H](CC(=O)N[C@H](CO)Cc1ccccc1)C(=O)N[C@@H](COC(=O)[C@@H](CC=C)Cc1ccc(F)cc1)Cc1c[nH]c2ccccc12` the figure was -0.68%; with `FC(F)(F)c1cccc(Cn2ccc3ccc(-c4ccc5ccn(Cc6ccccc6)c5c4)cc32)c1`, -14.4%; with `Cc1ccc(-c2nc(CS(=O)(=O)CC(=O)NCc3ccc4c(c3)OCO4)c(C)o2)cc1`, -1.45%. Consider `Cn1nc(C(F)(F)F)c2cc(NC(=O)OCC(C)(C)C)sc21`, for which the inhibition is 8.91% (active).

Turning to `CNC(=O)C[C@H]1C(=O)N(c2ccc(OC)cc2)C[C@@H]1Cc1ccccc1`, the inhibition is -1.23%. In the case of `Cn1nc(C(F)(F)F)c(C(=O)Nc2cccc(C(F)(F)F)c2)c1SCc1ccc(Cl)cc1`, the inhibition is 19.8% (active).

`CC(C)(C)c1ccc(Cn2nnc3c(=O)[nH]c(C4CCCN(C(=O)c5ccco5)C4)nc32)cc1` (stereo unspecified): the inhibition is -1.56%.

Take `CCN(c1ccc(NC(=O)COC(=O)CCc2nc3ccccc3n2-c2ccccc2)cc1)C(C)C`: the inhibition was 4.08%. Consider `COc1ccc([C@@H]2[C@@H]3C(=O)N(C(C)(C)C)C(=O)[C@@H]3[C@]3(Cc4ccccc4)C(=O)N(c4cccc(Br)c4)C(=O)N23)cc1`, for which the inhibition was 13.1% (active).

On to `O=C1Nc2ccccc2OC1CC(=O)N1CCCCCCC1` (stereo unspecified), for which the inhibition was -1.23%. Take `COC(=O)C1CN(CC(C)C)CCS(=O)(=O)N1Cc1ccc(F)cc1` (stereo unspecified): the inhibition was -5.05%. With `O=C(COC(=O)c1ccc2c(c1)OCCO2)NCc1ccccc1Cl`, the inhibition was -2.66%.

Take `COCCNC(=O)C(c1ccc(C)o1)N(Cc1ccccc1)C(=O)Cn1nnc2ccccc21` (stereo unspecified): the inhibition was 9.14% (active).

As to `C=CCN1C(=O)[C@H](CC(=O)N2CCN(C(=O)OCC)CC2)[C@@]2(C(=O)OCC)CCCC=C12`, the inhibition was -4.33%.

`COc1ccnc(NC(=S)N2CCN(c3ncc(C(F)(F)F)cc3Cl)CC2)c1`: the inhibition is -3.73%. Turning to `CC1Cc2ccccc2N1S(=O)(=O)c1cccc(C(=O)OCC(=O)N2CCOCC2)c1` (stereo unspecified), the inhibition was -5.91%. To `CCCCOCCCNC(=O)C[C@H]1C[C@@]2(C(=O)OC)C(=C[C@H](COCc3ccccc3)O[C@@H]2C)N(Cc2cccc3ccccc23)C1=O` belongs 6.38%; to `O=C(N1CCOCC1)N1CC[C@H]2[C@H](CCCN2Cc2ccc(F)cc2)C1`, -3.39%; to `Cc1ccc(NC(=O)Nc2cc(C)nn2-c2ccccc2)cc1`, -1.4%. With `COc1cccc(NC(=O)C2c3cc(OC)c(OC)cc3C(=O)N(C)C2c2cccnc2)c1` (stereo unspecified) the figure was 1.58%; with `COc1ccc(N2C(=O)C(CC(=O)Nc3ccccc3)N(Cc3ccc(OC)c(OC)c3)C2=O)cc1` (stereo unspecified), -0.55%; with `CCC(c1ccc(NC(=O)OC(C)(C)C)cc1)c1cc(OC)cc(OC)c1` (stereo unspecified), 3.59%. In the case of `COC(=O)C1CN(Cc2ccc(F)cc2)CCS(=O)(=O)N1Cc1ccc(Cl)cc1` (stereo unspecified), the inhibition is -3.73%. `COc1ccc(-c2cc(-c3nnc(SCC(=O)Nc4cccc5ccccc45)n3N)[nH]n2)cc1`: the inhibition was -3.93%. Take `COCCNC(=O)c1ccc(-n2c(SCc3cccnc3)nc3ccccc3c2=O)cc1`: the inhibition is -0.26%. As to `CCC(C)(C)c1ccc(Oc2ccc(NC(=O)COC(=O)C3=COCCO3)cc2)cc1`, the inhibition was 15.7% (active). `O=C(CSc1ccccc1)Nc1cc(Cl)ccc1Oc1ccccc1`: the inhibition is 2.94%.

As for `CCCC[C@H]1C2CC(OC(=O)NCc3ccccc3)C(C2)[C@H]2CCCCN21` (stereo partly specified), the inhibition was -10.2%.

`CC(=O)N1CCc2cc(S(=O)(=O)NCCC(=O)N3CCCC3)ccc21`: the inhibition was -3.27%. With `CC12C(=O)N(c3ccccc3)C(=O)C1C(c1ccccc1)N1CCCN12` (stereo unspecified) the figure was 0.41%; with `CCCCCN1CCCCC(NC(=O)C(C)CCC)C1=O` (stereo unspecified), -3.79%; with `O=S1(=O)c2ccc(Br)cc2OC[C@H](Cc2ccccc2)N1Cc1cn(Cc2ccccc2)nn1`, -10.2%.

For the compound `O=C(CSc1nc2ccccc2n1Cc1ccccc1Cl)N/N=C\c1c[nH]c2ccccc12`, the inhibition is 4.92%.

Regarding `CCOc1ccc(Nc2nc(Cc3nnc(SCC(=O)c4ccc(C)cc4)o3)cs2)cc1`, the inhibition is 13.7% (active). `Cc1ccc(C(=O)Nc2ccc(C)c(S(=O)(=O)N(C)C)c2)s1`: the inhibition is 9.87% (active).

`CCN1C(=O)[C@H]2[C@@H](c3ccc(C)cc3)N3C(=O)N(c4cccc(Br)c4)C(=O)[C@@]3(CC)[C@H]2C1=O`: the inhibition was 1.14%.

In the case of `O=C(Nn1c(SCc2ccc([N+](=O)[O-])cc2)nc2ccccc2c1=O)c1ccc(F)cc1`, the inhibition was 8.99% (active). Consider `C[C@H](CO)N1C[C@H](C)[C@@H](CN(C)C(=O)C2CCCCC2)OCc2cnnn2CCCC1=O`, for which the inhibition was 3%. Consider `CCn1c(SCC(C)=O)nc2sc3c(c2c1=O)CCCC3`, for which the inhibition is -1.68%. As to `O=C(COc1cc(Cl)c(Cl)cc1Cl)NC(=O)NC1CCCC1`, the inhibition is -3.67%.

`CCC(=O)Nc1ccc2c(c1)C(=O)N(C)[C@H]1CC[C@H](CC(=O)NCCOC)O[C@@H]1CO2`: the inhibition was -1.85%.

With `COc1ccc(Cn2cc(CN3CCS(=O)(=O)N(Cc4ccc(-c5cccc(Cl)c5)cc4)C(C)C3=O)nn2)cc1` (stereo unspecified), the inhibition was 10% (active). With `COC(=O)c1ccccc1-n1cc(COC(=O)NCCc2ccccc2)nn1` the figure was -7.96%; with `COc1ccc(CC(N)c2csc(NC(=O)NC(c3ccccc3)c3ccccc3)n2)cc1` (stereo unspecified), 8.79% (active); with `COc1ccc(Cl)cc1NC(=O)c1cccc(N2C(=O)C3CC=CCC3C2=O)c1` (stereo unspecified), -4.89%. To `C[C@@H]1ON(C)[C@H]2C[C@H]3c4[nH]c5cccc(-c6ccc7c(c6)OCO7)c5c4CCN3C[C@@H]12` belongs -16.2%; to `C=C(C)C1CC23C(=O)C4(C(=O)c5ccccc5)C[C@@]5(C)CCC(CC2C1(C)C)(C4=O)C35OC` (stereo partly specified), -2.35%; to `Cc1ccc(-n2c(Cc3cccs3)nnc2SCC(=O)OC(C)C)cc1`, -0.84%. To `CN(C(=O)c1cccc(NC(=O)Cc2cccc(NC(=O)C3CCCN(C(=O)C4CC4)C3)c2)c1)C1CCC1` (stereo unspecified) belongs -2.72%; to `Cc1ccc(NC(=O)CCNS(=O)(=O)c2ccc3c(c2)oc(=O)n3C)cc1C`, 1.53%. `O=C1CC[C@@H](COc2ccc3[nH]cc(-c4ccccc4)c3c2-c2ccccc2)N1`: the inhibition was -1.86%. As for `CC(c1c[nH]c2ccccc12)c1c(-c2ccccc2)n(C)c2ccccc12` (stereo unspecified), the inhibition is -2.38%. With `CCOC(=O)C1CCN(C(=O)C(C)(C)NC(=O)Nc2ccc(F)c(F)c2)CC1` the figure was 0.09%.

Consider `CCN1C(=O)C(=O)N(CC(=O)Nc2cc(C)ccc2C)C1=O`, for which the inhibition is -0.07%.

Turning to `CCN(Cc1ccccc1)S(=O)(=O)c1cc(C(=O)O)ccc1OC`, the inhibition was 0.35%.

With `C=CCC[C@H](Cc1ccc(F)cc1)C(=O)OC[C@H](C)NC(=O)[C@H](CC=C)CC(=O)N(CCO)Cc1ccccc1`, the inhibition is 0.15%. To `O=C(c1ccccc1)N1CCN(c2ccc([N+](=O)[O-])c(NCc3ccco3)c2)CC1` belongs 9.15% (active); to `Fc1ccc2nc(COCc3nc4ccc(F)cc4[nH]3)[nH]c2c1`, -1.4%; to `COc1ccc(CCC(=O)OCC(=O)Nc2ccc(C)c(S(=O)(=O)N(C)C)c2)cc1`, 0.46%. For the compound `CCOC(=O)c1c(Cc2ccc(Cl)cc2)c[nH]c1C`, the inhibition is 11.1% (active). Consider `CC(C)N1CCCCC(NC(=O)C(C)(C)C)C1=O` (stereo unspecified), for which the inhibition was -2.39%. With `Cc1ccc(-n2c(COc3ccccc3)nnc2SCC(=O)Nc2ccc3c(c2)OCCO3)cc1`, the inhibition is 10.3% (active). With `CC(C)(C)N1C(=O)[C@H]2[C@@H](c3ccc(Br)cc3)N3C(=O)N(c4cccc(Cl)c4)C(=O)[C@@]3(C)[C@H]2C1=O` the figure was 10% (active); with `C#CCN(C[C@@H]1[C@@H](OC(=O)NC2CC2)[C@@H](OC(=O)NC2CC2)Cn2c(=O)ccc(=O)n21)S(=O)(=O)c1ccc(C)cc1`, -1.79%. To `CC(C)(C)[C@H]1C=C(C(=O)NCc2ccccc2)O[C@@H](OCc2ccc(CO)cc2)C1` belongs 2.4%. To `N/C(Cc1ccc([N+](=O)[O-])cc1)=N\OC(=O)C1CCCCC1` belongs -3.25%; to `COc1ccc(C(=O)OCC(=O)NC(=O)CCSc2ccccc2)cc1`, 0.55%.
